# Screening results (PubChem BioAssay)
# Hits are enriched below; roughly 3.5% of the tested compounds scored in any of these assays.
# TEAD-YAP inh: TEAD-YAP interaction inhibition. HEK-TIYL cells, TEAD-Gal4/YAP UAS-luciferase luminescence. hit rate 1.4% among 640,000. inhibition, % at 9.12 µM; in the data active = inhibition above about 32%;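 also: 0% = median of test compound wells and 100% = reference inhibitor wells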
# MITF primary: blocks human microphthalmia-associated transcription factor; O75030; AlphaScreen MITF homodimerization, bead proximity signal; inhibition, % at 2.6 µM; hit rate 0.91% among 650,000; AID 1259374; in the data active = inhibition above about 50%;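 also: 0% = vehicle wells with protein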
# GPR151 activ: human GPR151 activation | Q8TDV0 | PathHunter beta-arrestin GPR151 cells, luminescence | activation, % at 11.2 µM | hit rate 1% among 650,000; in the data active = activation above about 4.9%;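 also: 0% = median of compound wells and 100% = cells with positive control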
# FBW7 activator: human FBW7 E3 ligase activation, primary screen; Q969H0; AlphaScreen FBW7–phospho-cyclin E peptide binding, activator screen; normalized activity (activation), % at 26.1 µM; hit rate 0.13% among 650,000; in the data active = normalized activity above about 1.9%;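 also: purified mutant Fbw7 with reduced substrate affinity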
# GPR151 confirm: human GPR151 activation, confirmation screen. shares compounds with GPR151 activ. GPR151 PathHunter beta-arrestin cells, luminescence, 90 min; % of EA-reagent control over plate median. activation, % at 11.2 µM. 6,700 tested, under 10 active. AID 1508609;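 active = mean percent activation across replicates above the confirmation screen cutoff of 4.91%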
# GPR119 counter: GPR119 activation, counter-screen for GPR151 activators; shares compounds with GPR151 activ; GPR119 PathHunter beta-arrestin cells, luminescence, 90 min; 0 = compound-well median, 100 = enzyme-acceptor control; activation, % at 11.2 µM; hit rate 0.3% among 6,700; AID 1508611;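 active = mean percent activation in the counterscreen above 29.09%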;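 also: counterscreen on off-target GPR119 to flag nonselective hits from the GPR151 activator screen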
# Target sequence (Q8TDV5 whole entry, looked up): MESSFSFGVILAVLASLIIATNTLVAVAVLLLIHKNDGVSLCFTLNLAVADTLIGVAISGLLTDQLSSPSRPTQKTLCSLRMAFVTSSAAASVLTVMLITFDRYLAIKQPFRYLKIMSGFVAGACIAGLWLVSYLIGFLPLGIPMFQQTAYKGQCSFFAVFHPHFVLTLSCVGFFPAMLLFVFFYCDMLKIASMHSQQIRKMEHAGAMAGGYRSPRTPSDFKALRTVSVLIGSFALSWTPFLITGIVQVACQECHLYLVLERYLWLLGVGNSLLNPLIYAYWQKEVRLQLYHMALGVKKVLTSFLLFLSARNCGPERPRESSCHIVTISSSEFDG
# An asterisk follows results filed as active; nt = no result given; ! = not active in a repeat.
SMILES,TEAD-YAP inh,MITF primary,GPR151 activ,FBW7 activator,GPR151 confirm,GPR119 counter
NCc1ccc(C(=O)NC(c2ccc(Cl)cc2)c2nc3ccc(-c4cn[nH]c4)cc3c(=O)[nH]2)cc1 (stereo unspecified),3,21,-2,0,nt,nt
COc1ccc(C(=O)N2N=C(c3c(C)nc4ccc(Br)cc4c3-c3ccccc3)CC2c2ccc(OC)cc2)cc1 (stereo unspecified),8,8,1,0,nt,nt
Cc1oc(-c2ccc(Cl)cc2)nc1CS(=O)CC(=O)NC1CCCCCC1 (stereo unspecified),-12,8,0,0,nt,nt
Cc1ccc(CN(CC(=O)N2CCOCC2)S(=O)(=O)c2c(C)cc(C)cc2C)cc1,-1,1,0,0,nt,nt
O=C1C(CCCNC(=S)NC2CCCCC2)NC(=S)N1C1CCCCC1 (stereo unspecified),4,9,9.8*,0,0,-9
Clc1ccc(Cn2cc(/C=N/n3cnnc3)c3ccccc32)cc1,10,1,6.2*,0,0,-2
CCOC(=O)C1CCN(c2c(NCCCc3ccccc3)c(=O)c2=O)CC1,-4,4,9.9*,0,0,4
O=C(COc1ccc(Cl)cc1)Nc1ccc(NC(=O)c2ccco2)cc1,-4,2,1,0,nt,nt
Cc1cccc(OCC(=O)NCc2cccnc2)c1,4,-3,2,0,nt,nt
COC1CCN(c2nc3nonc3nc2NC2CCCC2)CC1,5,8,0,0,nt,nt
CC1Cc2ccccc2N1CC(=O)Nc1cccc(Br)c1 (stereo unspecified),4,8,1,0,nt,nt
Cc1ccc(-c2cccc(CN3CCN(C)C(CCO)C3)c2)o1 (stereo unspecified),0,6,8.8*,0,-1,-7
CC(C)(C)c1csc2ncc(C(=O)NCc3cccs3)c(=O)n12,-1,1,5.2*,0,0,-1
CN(NS(=O)(=O)c1ccc2ccccc2c1)c1ccccc1,0,5,7.6*,0,0,1
C[C@@H](NCCc1ccc(O)cc1)[C@@H](O)c1ccc(O)cc1,14,18,6.4*!,0,-1,-13
COc1ccc(-n2cc(-c3ccc(Cl)cc3)[n+]3c2SCCC3)cc1,26,-1,-1,0,nt,nt
CCOC(=O)C(NC(=O)/C(=C\c1ccc(F)cc1)NC(=O)c1ccccc1)C(C)C (stereo unspecified),13,17,7.5*,0,0,-5
NC(=O)C1(Nc2ccccc2)CCCCC1,4,19,6.8*,0,0,1
COc1ccc(CNC(=O)c2cc(Nc3ccccc3)ccn2)cc1,10,-1,3,0,nt,nt
CCOc1ccc(NC(=O)c2ccc([N+](=O)[O-])cc2Cl)cc1,-27,2,6.4*,0,-1,-8
CC(=O)Oc1ccc(-c2csc(Nc3cccc(O)c3)n2)cc1,-29,1,-1,0,nt,nt
O=c1sc2ccccc2n1Cc1nnc(SCc2ccccn2)n1CCc1ccccc1,1,22,-1,1,nt,nt
O=C1c2ccccc2C(=O)N1CCOc1ccc(Br)cn1,-2,-3,6.0*,0,0,0
COc1ccccc1NC(=O)Cn1c(=O)oc2cc(S(=O)(=O)N3CCOCC3)ccc21,11,7,0,0,nt,nt
OCC1(Cc2ccccc2)CCN(Cc2cccc3cccnc23)CC1,13,7,-2,0,nt,nt
SMILES,TEAD-YAP inh,MITF primary,GPR151 activ,FBW7 activator,GPR151 confirm,GPR119 counter
CC(=O)Nc1sc(N/N=C/c2cccc(Cl)c2)nc1-c1cccs1,9,9,7.5*,0,0,4
CC(C)CCNC(=O)c1ccc(N(Cc2ccccc2Cl)S(C)(=O)=O)cc1,-2,24,7.9*,0,0,-7
CC1=C(C(=O)Nc2ccccc2)C(c2ccccc2)C(C#N)=C(SCc2ccccc2)N1 (stereo unspecified),11,11,-1,0,nt,nt
Nc1nonc1N=NN(CC(=O)N/N=C/c1ccccc1Cl)c1nonc1N,-1,-2,-1,0,nt,nt
FC(F)(F)c1ccc(Cn2cnc3c(Nc4ccc(N5CCOCC5)cc4)nc(-c4ccccc4)nc32)cc1,0,15,5.2*,0,-1,-12
N#CC1=C(NC(=O)c2ccc([N+](=O)[O-])cc2)CCC1,9,3,5.6*,0,-1,6
Ic1ccc(OCCCCN2CCNCC2)cc1,-54,14,0,0,nt,nt
CC(=O)Nc1cccc(N=Cc2cc(Cl)cc(Cl)c2O)c1,-6,-4,5.7*,0,1,9
